Measurements from PubChem BioAssay (NCATS).
Records with an inconclusive call do not appear. Unmarked numbers belong to inactive results. Calls of active or inactive are those of the source. Calls follow the shape of the dose curve; as a rule, active = well fitted cell-killing curve with a large enough effect; inconclusive = small, poorly fitted or top-dose-only effect, or effect the other way; inactive = no such curve, though single readings can be large or run the other way.

What was measured:
[1] = Viability qHTS for spleen associated tyrosine kinase inhibitor (SYKi) naive MV4-11 cells (AID 1963823); also: nearly all actives have a fitted effect of over 40% in size
Summary of the method: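 In this viability screen, compounds acted on SYK inhibitor naive MV4-11 cells for three days (72 hr, 37 C). Remaining viable cells were measured by CellTiter-Glo luminescence following a 10 min room-temperature development.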

[2] = Viability qHTS for spleen associated tyrosine kinase inhibitor (SYKi) drug resistant MV4-11 cells (AID 1963824); also: nearly all actives have a fitted effect of over 35% in size
Summary of the method: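 SYK inhibitor-resistant MV4-11 AML cells, 500 per well, added to predispensed compounds and incubated 72 hr at 37 C, 5% CO2. Viability measured by CellTiter-Glo luminescence after 10 min at room temperature.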
Potency is read from the fitted curve at half-maximal effect.

SMILES	Potency [1]	Potency [2]
COC(=O)C1(C)CCC(O)C2(C)c3c(O)cc(C(C)C)cc3C(O)C(OC(C)=O)C12 (centres undefined)	inactive	inactive
Cc1ccccc1C1=CCN(C)CC1	inactive	inactive
C[C@H](CCC(=O)O)C[C@H](C)C[C@H](C)C(=O)/C=C(\O)[C@H](C)C[C@H](C)C/C=C/[C@@H](C)[C@@H](O)[C@@H](C)[C@@H](O)C[C@@H]1CC[C@@](C)([C@H]2CC[C@@](C)([C@@H](C)O)O2)O1	2520 nM (active)	2820 nM (active)
CC[C@H]1CN2CC[C@H]1C[C@@H]2[C@@H](O)c1ccnc2ccc(OC)cc12	inactive	inactive
C=C[C@H]1[C@H](O[C@@H]2O[C@H](CO)[C@@H](O)[C@H](O)[C@H]2O)OC=C2C(=O)OCC[C@H]21	inactive	inactive
CCC1C2CC3C4N(C)c5ccccc5C45CC(C2C5O)N3C1O (centres undefined)	inactive	inactive
CC1=CC(=O)[C@@H](O)[C@]2(C)C3[C@@H](O)[C@@H]4OC(=O)[C@@H]([C@H]4C)[C@]3(C)C(=O)C[C@@H]12 (some centres undefined)	904 nM (active)	1010 nM (active)
CNC(=O)NC(O)C(Cl)(Cl)Cl (centres undefined)	inactive	inactive
CCCCCCC(C)(C)c1cc(O)c2c(c1)OC(C)(C)C1CC=C(CO)C[C@H]21 (some centres undefined)	1180 nM (active)	1660 nM (active)
COC1CC(O[C@H]2CC[C@]3(C)C4CC[C@]5(C)[C@@H](C6=CC(=O)OC6)[C@@H](OC(C)=O)C[C@]5(O)C4CC[C@@H]3C2)OC(C)C1O[C@@H]1O[C@H](CO)[C@@H](O)[C@H](O)[C@H]1O (some centres undefined)	306 nM (active)	243 nM (active)
C=C(C)[C@@H]1[C@H]2OC(=O)[C@H]1[C@]1(O)C[C@H]3O[C@]34C(=O)O[C@H]2[C@]14C	inactive	inactive
CO[C@@H]1[C@H](O)[C@@H](O[C@@H]2C[C@H]3CC[C@@H]4C(CC[C@]5(C)[C@@H](C6=CC(=O)OC6)CC[C@]45O)[C@@]3(C)[C@H](O)C2)O[C@H](C)[C@@H]1O (some centres undefined)	63.2 nM (active)	28.2 nM (active)
CC(=O)O[C@@H]1[C@@H](O)[C@H]2O[C@@H]3C=C(C)[C@@H](O)C[C@]3(CO)[C@]1(C)[C@]21CO1	321 nM (active)	321 nM (active)
COC(=O)C1(C)CCC(=O)C2(C)c3c(O)cc(C(C)C)cc3C(O)C(OC(C)=O)C12 (centres undefined)	inactive	inactive
C[C@H]1CCC[C@H](O)CCC/C=C/c2cc(O)cc(O)c2C(=O)O1	7310 nM (active)	9200 nM (active)
C[C@H]1C(=O)O[C@H]2[C@H](O)[C@]34C5OC(=O)[C@]3(O[C@@H]3OC(=O)[C@H](O)C34[C@H](C(C)(C)C)[C@H]5O)C12O (some centres undefined)	inactive	inactive
COC(=O)C12C(=O)C(C)(O)C(=O)C1(C)C(C)=CC1C34CCC(OC3=O)C(C)(CO)C4CCC12C (centres undefined)	inactive	inactive
Cc1c(Cl)c(OCC(=O)N2CCN(C)CC2)nc2sc(C(=O)NC3CC3)c(N)c12	inactive	inactive
CC[C@@H](C)[C@H]1C(=O)O[C@H](C(C)C)C(=O)N(C)[C@@H]([C@@H](C)CC)C(=O)O[C@H](C(C)C)C(=O)N(C)[C@@H]([C@H](C)CC)C(=O)O[C@H](C(C)C)C(=O)N1C	1220 nM (active)	1720 nM (active)
O=C(OC[C@H]1O[C@@H](Oc2ccc(O)cc2CO)[C@H](O)[C@@H](O)[C@@H]1O)c1ccccc1	inactive	inactive
CC(C)(O)/C=C/C(=O)[C@](C)(O)[C@H]1[C@H](O)C[C@@]2(C)[C@@H]3CC=C4[C@@H](C=C(O)C(=O)C4(C)C)[C@]3(C)C(=O)C[C@]12C	59.6 nM (active)	37.6 nM (active)
COC1=CC(=O)O[C@@H](/C=C/c2ccccc2)C1	inactive	inactive
C[C@]12CC[C@@H](O)C[C@@H]1CC[C@@H]1[C@@H]2CC[C@]2(C)C(=O)[C@@H](Br)C[C@@H]12	16400 nM (active)	11600 nM (active)
CC1=CC2OC3CC(O)[C@](C)([C@@]2(C)C(O)C1=O)[C@]31CO1 (some centres undefined)	1840 nM (active)	1840 nM (active)
CC[C@@]1(O)C(=O)OCc2c1cc1n(c2=O)Cc2cc3c(OC)cccc3nc2-1	14.3 nM (active)	11.4 nM (active)
CC(C)(O)/C=C/C(=O)[C@](C)(O)[C@H]1[C@H](O)C[C@@]2(C)[C@@H]3CC=C4[C@@H](C[C@H](O)C(=O)C4(C)C)[C@]3(C)C(=O)C[C@]12C	317 nM (active)	282 nM (active)
CO[C@H]1[C@H](O)[C@H](O[C@H]2CC[C@]3(C)C4CC[C@]5(C)[C@H](C6=CC(=O)OC6)CC[C@]5(O)C4CC[C@@H]3C2)O[C@@H](C)[C@@H]1O (some centres undefined)	25.2 nM (active)	11.2 nM (active)
